Records with an inconclusive call do not appear. The source made the active and inactive calls. Unless noted, the call rests on the fitted dose curve; in most records, active means well fitted curve in the direction sought with a large enough effect in the repeat runs; inconclusive means weak or mixed curves; inactive means no such curve, though single readings can be large; an effect the other way counts as inactive or inconclusive.
Legend:
[1] = biological target: Luciferin 4-monooxygenase (Photinus pyralis) (UniProt P08659); assay: qHTS assay to identify small molecule inhibitors of firefly luciferase (AID 1224835); further: series mostly up to about 120 µM; nearly all actives have a fitted effect of over 25% in size
How it was run: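 Biochemical qHTS: compounds run as interplate titrations against purified firefly enzyme, with D-luciferin and ATP each at its KM concentration. Light output recorded by CCD imaging.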

[2] = qHTS assay to identify small molecule agonists of the constitutive androstane receptor (CAR) signaling pathway - cell viability counter screen (AID 1224836); further: series mostly up to about 92 µM; nearly all actives have a fitted effect of over 45% in size
How it was run: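 Fluorescence from CellTiter-Fluor indicates live cells after 23 h exposure. The human hepatoma line expresses hCAR and a CYP2B6-2.2kb reporter. Incubation medium contains 0.75 uM PK11195 (final).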

[3] = qHTS assay to identify small molecule antagonists of the constitutive androstane receptor (CAR) signaling pathway - cell viability counter screen (AID 1224837); further: series mostly up to about 92 µM; nearly all actives have a fitted effect of over 45% in size
How it was run: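 To flag cytotoxic false antagonists, HepG2 hCAR/CYP2B6-2.2kb cells were treated 23 hr with 15-concentration compound series and 50 nM CITCO at 37 C/5% CO2; CellTiter-Fluor fluorescence was the measured end point.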

[4] = biological target: Nuclear receptor subfamily 1 group I member 3 (Homo sapiens) (UniProt Q14994); assay: qHTS assay to identify small molecule antagonists of the constitutive androstane receptor (CAR) signaling pathway (AID 1224838);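 further: HepG2 cells stably expressing hCAR with CYP2B6 luciferase reporter stimulated by CITCO; nearly all actives have a fitted effect of over 40% in size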
How it was run: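 Human hepatoma HepG2 cells expressing hCAR and a CYP2B6 promoter (2.2 kb) luciferase construct; compound titration (15 points) with 50 nM CITCO final, 24 h at 37 C/5% CO2; luminescence via ONE-Glo after 30 min at room temperature.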

[5] = biological target: Nuclear receptor subfamily 1 group I member 3 (Homo sapiens) (UniProt Q14994); assay: qHTS assay to identify small molecule agonists of the constitutive androstane receptor (CAR) signaling pathway (AID 1224839);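 further: HepG2 cells stably carrying human CAR and a CYP2B6 luciferase reporter; series mostly up to about 92 µM; nearly all actives have a fitted effect of over 15% in size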
How it was run: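 Stable hCAR/CYP2B6-2.2kb HepG2 line in DMEM with 10% FBS; compounds (15 concentrations) and 0.75 uM PK11195 final, 24 h at 37 C/5% CO2, then ONE-Glo luminescence after 30 min.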

[6] = qHTS assay to identify small molecule antagonists of the estrogen related receptor signaling pathway with the pleiotropic PPARgamma coactivator (PGC) from Tox21 10K library - cell viability counter screen (AID 1224840; active means well fitted cell-killing curve with a large enough effect in the repeat runs, not every such curve was filed as active; further: nearly all actives have a fitted effect of over 40% in size)
How it was run: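 Seeded PGC/ERR cells (2,000/well, 6 h, 37 C/5% CO2) get compound by pin tool; 17.5 h incubation at 37 C; CellTiter-Fluor added, 30 min, fluorescence measured.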

[7] = qHTS assay to identify small molecule antagonists of the estrogen related receptor signaling pathway with the pleiotropic PPARgamma coactivator (PGC) from Tox21 10K library (AID 1224841; call rule not given here; further: series mostly up to about 92 µM; actives are mostly falling curves and most rising ones were filed inactive; nearly all actives have a fitted effect of over 50% in size)
How it was run: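 Test chemicals dissolved in DMSO were applied to pre-incubated (6 h) PGC/ERR cells at 2,000 cells/well for an 18 h, 37 C treatment; reporter luminescence was then read using One-Glo.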

[8] = qHTS assay to identify small molecule agonists of the estrogen related receptor signaling pathway with the pleiotropic PPARgamma coactivator (PGC) from Tox21 10K library (AID 1224842); further: nearly all actives have a fitted effect of over 15% in size
How it was run: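 PGC/ERR reporter cell line, 2,000 cells per well, incubated 6 h at 37 C before 23 nL compound in DMSO was added. After 18 h at 37 C, One-Glo luminescence read following 30 min at room temperature.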

[9] = qHTS assay to identify small molecule agonists of the hypoxia (HIF-1) signaling pathway - cell viability counter screen (AID 1224844; calls by dose curve; further: nearly all actives have a fitted effect of over 50% in size)
How it was run: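 HRE-bla ME-180; 0.5% dFBS; cpd 17 h, 37C, 5% CO2; CellTiter-Glo lum., 30 min RT, post-FRET read, same wells.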

[10] = qHTS assay to identify small molecule agonists of H2AX (AID 1224845; active means well fitted activation curve with a large enough effect in the signal ratio in the repeat runs, not every such curve was filed as active; the % refers to the signal ratio)
How it was run: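 Wild-type CHO-K1 cells, plated overnight, exposed 3hr at 37C to 15 concentrations (0.76% DMSO final). Lysed, then HTRF anti-pH2AX (S139) cryptate and anti-H2AX-d2 antibodies, 24 hr room temperature; 665/620 nm emission read.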

[11] = qHTS assay to identify small molecule agonists of the hypoxia (HIF-1) signaling pathway (AID 1224846; active means well fitted activation curve with a large enough effect in the signal ratio in the repeat runs, not every such curve was filed as active; the % refers to the signal ratio)
How it was run: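 Reporter induction in HRE-bla ME-180 cells is taken as agonism: cells sit 5 hrs after plating, receive compounds or DMSO only, incubate 17 hrs at 37C under 5% CO2, and are loaded with CCF4-AM for beta-lactamase FRET measurement.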

[12] = qHTS assay to identify small molecule agonists of H2AX - cell viability counter screen (AID 1224847; calls by dose curve; further: top concentration of the series differs between compounds; nearly all actives have a fitted effect of over 30% in size)
How it was run: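 Viability of CHO-K1 (wild type) cells after 3 hr compound exposure was measured by CellTiter-Glo luminescence.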

[13] = qHTS assay to identify small molecule antagonists of the estrogen related receptor (ERR) signaling pathway from Tox21 library (AID 1224848); further: nearly all actives have a fitted effect of over 50% in size
How it was run: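 Compounds dissolved in DMSO are pin-transferred onto ERR reporter cells (2,000 per well) that have settled for 6 h at 37 C. Plates then incubate 18 h at 37 C before ONE-Glo luciferase reagent and a luminescence read 30 min later.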

[14] = qHTS assay to identify small molecule agonists of the estrogen related receptor (ERR) signaling pathway from Tox21 library (AID 1224849; calls by dose curve; further: nearly all actives have a fitted effect of over 15% in size)
How it was run: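 Tox21 compounds tested for ERR agonism in an NTP reporter cell line: 18 h treatment at 37 C, then ONE-Glo luminescence.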

[15] = qHTS RealTime-Glo MT Cell Viability Assay in HEK293 cells - 32 hour (AID 1224868); further: top concentration of the series differs between compounds; nearly all actives have a fitted effect of over 50% in size
How it was run: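 Quantitative high-throughput screen of the Tox21 10K library in HEK293: cells and RealTime-Glo reagents plated together, compound added at 5 h, luminescence monitored through 40 h at 37 C.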

[16] = A CellTox Green Cytotoxicity Assay to monitor cytotoxicity in HEK293 cells - 0 hour (AID 1224869); further: nearly all actives have a fitted effect of over 50% in size
How it was run: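 Tox21 screen in HEK293: membrane-impermeant cyanine dye fluoresces on binding dead-cell DNA; compound pinned 5 h post-seeding, plates held at 37 C, signal read repeatedly through 40 h.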

[17] = qHTS assay to identify small molecule antagonists of the estrogen related receptor (ERR) signaling pathway from Tox21 library - cell viability counter screen (AID 1224834); further: nearly all actives have a fitted effect of over 30% in size
How it was run: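 Seeded ERR cells were rested 6 h at 37 C/5% CO2 before compounds, positive and negative controls or DMSO were added. Incubation continued for 17.5 h, and viability was then quantified by CellTiter-Fluor fluorescence.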

[18] = biological target: Thyrotropin receptor (Homo sapiens) (UniProt P16473); assay: qHTS assay to identify small molecule agonists of the thyroid stimulating hormone receptor (TSHR) signaling pathway (AID 1224843; calls by dose curve; further: nearly all actives have a fitted effect of over 45% in size)
How it was run: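 HEK293/TSHR, 800 cells/well; cpd 30 min RT; add cAMP-d2 + anti-cAMP-cryptate, 1 h RT; fluorescence read on plate reader. 15-pt titration, n=3.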

[19] = qHTS RealTime-Glo MT Cell Viability Assay in HepG2 cells - 24 hour (AID 1224867); further: nearly all actives have a fitted effect of over 50% in size
How it was run: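 Compound treatment began 5 h after plating HepG2 cells (600/well) with NanoLuc luciferase and prosubstrate. Plates stayed at 37 C for 40 h; luminescence was captured at six time points, 0 h through 40 h.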

Measured: Potency

Sequence of Thyrotropin receptor (Homo sapiens) (P16473 whole entry, looked up): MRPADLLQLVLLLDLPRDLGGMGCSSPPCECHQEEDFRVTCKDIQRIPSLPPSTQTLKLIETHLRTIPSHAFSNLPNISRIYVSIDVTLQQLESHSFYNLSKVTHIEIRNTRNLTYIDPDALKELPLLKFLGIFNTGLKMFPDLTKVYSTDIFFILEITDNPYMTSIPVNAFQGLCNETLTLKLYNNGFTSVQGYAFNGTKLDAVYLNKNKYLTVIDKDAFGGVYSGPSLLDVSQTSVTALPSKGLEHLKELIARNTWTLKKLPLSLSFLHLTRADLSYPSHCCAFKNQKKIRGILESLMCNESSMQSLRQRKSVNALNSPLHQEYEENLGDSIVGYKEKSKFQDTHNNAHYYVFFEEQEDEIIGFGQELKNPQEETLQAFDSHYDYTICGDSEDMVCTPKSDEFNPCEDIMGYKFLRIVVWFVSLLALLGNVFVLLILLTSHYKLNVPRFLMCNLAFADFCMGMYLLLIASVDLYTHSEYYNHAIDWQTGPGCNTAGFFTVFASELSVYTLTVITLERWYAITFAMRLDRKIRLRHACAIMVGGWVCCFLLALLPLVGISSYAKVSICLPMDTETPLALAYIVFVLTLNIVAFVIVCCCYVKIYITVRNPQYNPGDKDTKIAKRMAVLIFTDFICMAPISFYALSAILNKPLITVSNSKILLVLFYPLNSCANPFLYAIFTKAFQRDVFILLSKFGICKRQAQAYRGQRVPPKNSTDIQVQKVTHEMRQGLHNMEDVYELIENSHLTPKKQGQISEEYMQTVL
Sequence of Nuclear receptor subfamily 1 group I member 3 (Homo sapiens) (Q14994 whole entry, looked up): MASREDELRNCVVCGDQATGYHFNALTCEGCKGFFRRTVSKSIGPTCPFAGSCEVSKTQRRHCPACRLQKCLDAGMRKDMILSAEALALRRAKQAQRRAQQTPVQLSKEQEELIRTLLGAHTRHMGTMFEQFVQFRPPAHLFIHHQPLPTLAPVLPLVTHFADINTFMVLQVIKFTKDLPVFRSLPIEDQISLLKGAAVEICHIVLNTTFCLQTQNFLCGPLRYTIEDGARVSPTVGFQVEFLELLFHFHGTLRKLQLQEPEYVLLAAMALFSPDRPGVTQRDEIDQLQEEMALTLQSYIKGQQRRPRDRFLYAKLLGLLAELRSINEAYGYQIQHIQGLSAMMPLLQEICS
Sequence of Luciferin 4-monooxygenase (Photinus pyralis) (P08659 whole entry, looked up): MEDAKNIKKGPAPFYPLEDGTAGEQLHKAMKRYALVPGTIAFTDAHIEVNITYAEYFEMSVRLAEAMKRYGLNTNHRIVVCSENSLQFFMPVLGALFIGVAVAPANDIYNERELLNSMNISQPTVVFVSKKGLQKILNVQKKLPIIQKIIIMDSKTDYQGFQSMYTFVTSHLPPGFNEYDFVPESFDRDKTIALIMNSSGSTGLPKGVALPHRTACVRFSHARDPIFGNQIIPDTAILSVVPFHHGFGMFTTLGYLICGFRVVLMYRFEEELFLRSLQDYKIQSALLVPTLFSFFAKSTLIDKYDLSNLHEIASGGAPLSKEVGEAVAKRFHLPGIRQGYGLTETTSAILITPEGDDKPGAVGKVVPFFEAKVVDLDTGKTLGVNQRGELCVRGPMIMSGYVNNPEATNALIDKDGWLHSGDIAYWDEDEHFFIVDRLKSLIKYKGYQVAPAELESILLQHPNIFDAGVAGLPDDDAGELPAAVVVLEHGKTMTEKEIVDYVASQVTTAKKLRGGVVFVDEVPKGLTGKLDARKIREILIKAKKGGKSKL

CCCOC(=O)c1ccccc1
inactive: [1] | [2] | [3] | [4] | [5] | [6] | [7] | [8] | [9] | [10] | [11] | [12] | [13] | [14] | [15] | [16]

CC(C)=CCl
inactive: [17] | [1] | [2] | [4] | [5] | [6] | [18] | [9] | [10] | [11] | [12] | [19] | [15] | [16]

CCCCCCCC=O
inactive: [17] | [1] | [2] | [3] | [6] | [9] | [10] | [11] | [12] | [19] | [15] | [16]

CCNC(=S)NCC
inactive: [17] | [1] | [2] | [4] | [5] | [6] | [18] | [9] | [10] | [11] | [12] | [19] | [15] | [16]

CCO[Si](CCC#N)(OCC)OCC
inactive: [17] | [1] | [2] | [3] | [6] | [9] | [10] | [11] | [12] | [19] | [15] | [16]

CCO[Si](CCCN)(OCC)OCC
inactive: [17] | [1] | [2] | [4] | [5] | [6] | [7] | [8] | [18] | [9] | [10] | [11] | [12] | [13] | [14] | [15] | [16]

CC(=O)OCCOC(C)=O
inactive: [17] | [1] | [2] | [4] | [5] | [6] | [9] | [10] | [11] | [12] | [19] | [15] | [16]

O=C(O)CCCCCCCCC(=O)O
inactive: [17] | [1] | [2] | [4] | [5] | [6] | [7] | [8] | [18] | [9] | [10] | [11] | [12] | [13] | [14] | [15] | [16]

C[C@]12CC[C@@H]3c4ccc(O)cc4CC[C@H]3[C@@H]1C[C@@H](O)[C@@H]2O
inactive: [17] | [1] | [2] | [6] | [18] | [9] | [10] | [11] | [19] | [15] | [16]

C=Cc1ccc(C)cc1
inactive: [1] | [2] | [3] | [4] | [5] | [6] | [18] | [9] | [10] | [11] | [12] | [19] | [15] | [16]

Source: PubChem BioAssay (Tox21)
